Screening results (PubChem BioAssay)
This is a sample that favours compounds with a hit; in the whole collection about 2.8% have one here.
TROY NFkB inh: inhibitors of TROY-dependent NF-kB signaling. 360,000 compounds, 0.98% hits. Q293 LMP1-TROYcd NF-kB luciferase reporter, 4 h. inhibition, % at 10 µM;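 active means compounds whose plate-normalised and pattern-corrected inhibition of the luciferase reporter signal at the single screening dose is 50% or more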
PAX8 inh HTS: lowers PAX8-driven luciferase in RMG-I cells. AID 652154. inhibition, % at 12.6 µM. RMG-I TPO-luciferase reporter, SteadyGlo, 24 h. 360,000 compounds, 1.2% hits;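 active means mean replicate inhibition at least 60% with every replicate also reaching 60%; inconclusive means only one of the two criteria is met; inactive means mean below 60% and not all replicates reaching 60%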;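 further: luciferase light reporting Pax8 driven TPO promoter activity; plate controls were median of neutral control wells for no effect and mitoxantrone controls for full effect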
LGR2 inh: inhibitors of bursicon-induced Drosophila LGR2 receptor cAMP signaling | inhibition, % at 9.99 µM | 380,000 compounds, 0.35% hits | HEK293 LGR2, CRE-luciferase, bursicon-stimulated, 4 h;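 active means drop in luminescence signal, shown as inhibition above about 50% in the replicate tests, limit read from the data, passing the limit was not always enough; inconclusive means probably only some replicates passing the limit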;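 further: agonist challenge used bursicon conditioned medium at about half maximal strength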
TWEAK-Fn14 inh: inhibitors of TWEAK-Fn14 interaction signaling; TWEAK-stimulated Fn14 reporter cells, luciferase luminescence, 8 h; inhibition, % at 10 µM; 360,000 compounds, 2% hits; in the data active means inhibition above about 50%
EWS-Fli inh: blocks EWS/Fli oncoprotein-driven transcription; A673 NR0B1-luciferase reporter, viability-normalised; inhibition, % at 12.6 µM; 350,000 compounds, 0.67% hits; AID 651661;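 active means mean inhibition of at least 50% after viability correction, with every replicate also passing that limit; inconclusive means mean reaches 50% but only one of two replicates passes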;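 further: firefly luciferase signal divided by Alamar Blue viability fluorescence both relative to DMSO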
Starred values were filed as active, the others as inactive; ? = inconclusive; . = no result given.

SMILES	TROY NFkB inh	PAX8 inh HTS	LGR2 inh	TWEAK-Fn14 inh	EWS-Fli inh
S=C(NCCN(C1CCCCC1)C1CCCC1)Nc1cccc(Cl)c1	20	17	4	-13	5
C[C@@H]1CCCCO[C@H](CN(C)C(=O)C2CCCCC2)[C@@H](C)CN([C@H](C)CO)C(=O)c2cc(NC(=O)Nc3ccc(C(F)(F)F)cc3)ccc2O1	.	.	44	.	-9
CO[C@@H]1CN(C)C(=O)c2cc(NC(=O)Nc3ccccc3)ccc2OC[C@H](C)N(C(=O)CN(C)C)C[C@H]1C	.	.	-13	.	-13
C[C@@H]1CN([C@@H](C)CO)S(=O)(=O)c2ccc(-c3cccc(C#N)c3)cc2O[C@@H]1CN(C)C(=O)Nc1cc(F)ccc1F	.	17	4	.	11
NS(=O)(=O)c1ccc(Nc2nc(-c3ccc4ccccc4c3)cs2)cc1	7	.	-6	17	.
CC(C)(C)N=C1NN=C(c2ccc(Cl)cc2)CS1	62*	-191	-31	65*	-52
CC=Cc1ccc2n(c1=O)C[C@H]1[C@H](CO)[C@@H](C(=O)NC3CCCCC3)N(CCC)[C@@H]21 (mixture of isomers)	.	5	-32	.	-2
C[C@H](CO)N1C[C@H](C)[C@H](CN(C)C(=O)C2CCOCC2)Oc2cc(C3=CCCCC3)ccc2S1(=O)=O	.	2	-1	.	6
CCc1c(C)nc2ccc(Br)cc2c1SCCC#N	48	-3	31	79*	-2
C[C@@H]1CCCCO[C@H](CN(C)C(=O)Nc2ccc(C(F)(F)F)cc2)[C@@H](C)CN([C@@H](C)CO)C(=O)c2cc(NS(=O)(=O)c3ccccc3)ccc2O1	.	81*	12	.	7
Cc1ccc(S(=O)(=O)Nc2cccc(-c3ccc4nncn4n3)c2)cc1	14	27	3	5	57*
CSc1cccc(NC(=O)C(=O)NCc2ccccc2)c1	-24	-11	-4	-6	-2
Cc1ccc(-c2csc3ncnc(N4CCc5ccccc5C4)c23)cc1	58*	10	18	78*	.
Cc1cccc(N=C2NN=C(c3c(C)[nH]c4ccccc34)CS2)c1	17	74*	-1	15	15
COc1cccc(-c2ccc3c(c2)[C@H]2[C@H](CCN2C(=O)NC2CCCCC2)[C@@H](CO)N3C)c1	.	96*	49	.	-12
CCCCCCC[N+](CC)(CC)CCCCc1ccc(Cl)cc1	25	87*	9	27	19
Cc1ccc(Cn2c(C(C)Nc3nc(-c4ccc(Cl)c([N+](=O)[O-])c4)cs3)nc3cc(C(F)(F)F)ccc32)cc1 (stereo not given)	-1	-1	.	8	5
CCC(=O)Nc1ccc(NC(=S)NC(=O)c2cc3ccccc3o2)cc1	-48	-31	8	-30	3
CCCN1CCc2c(sc(NC(=O)c3ccc(S(=O)(=O)N4CCCC4)cc3)c2C(N)=O)C1	-25	11	-9	-4	.
COc1ccc(C2SCC(=O)N2CCc2ccc(OC)c(OC)c2)cc1 (stereo not given)	39	21	-8	24	54*
CCOc1ccc(C(=O)C(CN2CCOCC2)c2ccccc2)cc1 (stereo not given)	-3	97*	20	39	.
Nc1nc(N)c2cc(Sc3ccc(Cl)cc3)ccc2n1	25	-19	0	22	12
C[C@H](CO)N1C[C@H](C)[C@H](CN(C)Cc2ccccc2)Oc2ncc(C#Cc3cccnc3)cc2C1=O	.	.	-2	.	-5
N#Cc1c(Cl)cccc1N1CCCC1	8	3	.	-16	5
C[C@@H]1CN([C@@H](C)CO)C(=O)Cc2cc(NC(=O)Nc3ccc(C(F)(F)F)cc3)ccc2O[C@H]1CN(C)Cc1ccc(C(F)(F)F)cc1	.	64*	13	.	9
SMILES	TROY NFkB inh	PAX8 inh HTS	LGR2 inh	TWEAK-Fn14 inh	EWS-Fli inh
O=[N+]([O-])c1cnc2ccccc2c1	-3	16	3	0	0
CCN1[C@@H]2c3ccc(C4=CCCCC4)c(=O)n3C[C@H]1[C@H](CO)[C@H]2C(=O)NC1Cc2ccccc2C1	.	9	-1	.	-2
C[C@H]1CCCCO[C@H](CN(C)S(=O)(=O)c2ccc(Cl)cc2)[C@@H](C)CN([C@@H](C)CO)C(=O)c2cc(NC(=O)Nc3ccccc3)ccc2O1	.	32	27	.	0
COCCNC(=O)C[C@@H]1CC[C@@H]2[C@H](COC[C@@H](O)CN2Cc2cccc(-c3ccncc3)c2)O1	.	-6	11	.	-5
CC(=C\c1ccccc1)/C=C1/SC(=S)N(CCC(=O)O)C1=O	9	-18	-11	55*	23
O=C(Nc1ccc(F)cc1)N[C@@H]1C=C[C@H](CC(=O)N2CCCCC2)O[C@@H]1CO	.	-6	0	.	3
CCOC(=O)c1sc(NC(=O)c2ccc(S(=O)(=O)N3CCCCCC3)cc2)nc1-c1ccccc1	22	37	.	77*	3
COc1cc(CNc2ncnc3c2[nH]c2ccc(C)cc23)cc(OC)c1	50*	-9	23	24	3
CCN1C(=O)/C(=C/c2nc3ccccc3c(=O)n2-c2ccc(C)cc2)c2ccccc21	13	2	36	67*	-5
CC(C)NC(=O)NCC[C@@H]1CC[C@@H](NS(=O)(=O)c2ccc(Oc3ccccc3)cc2)[C@@H](CO)O1	.	5	11	.	5
Cc1ccc(C2/C(=C(/O)c3cnn(-c4ccccc4)c3C)C(=O)C(=O)N2CCN2CCOCC2)o1 (stereo not given)	-11	.	.	18	.
O=C(C[C@@H]1C=C[C@H](NC(=O)CC2CC2)[C@H](CO)O1)NCc1ccc(-c2ccccc2)cc1	.	18	-1	.	-7
CC12CCC(O)CC1=CCC1C2CCC2(C)c3[nH]ncc3CC12 (stereo not given)	51*	.	6	12	-15
CNC[C@H]1Oc2ccc(NC(=O)Cn3cnnn3)cc2C(=O)N([C@H](C)CO)C[C@@H]1C	.	.	9	.	10
C=C1C(=O)O[C@@H]2C[C@@H](C)[C@@H]3C=CC(=O)[C@@]3(C)[C@@H](OC(C)=O)[C@H]12	.	102*	103*	.	62*
COc1cc2nc(N3CCN(c4cc(C)ccc4C)CC3)nc(N)c2cc1OC	42	31	41	-296	60*
CCn1c(=NC(=O)CS(=O)(=O)c2ccc(F)cc2)sc2cccc(OC)c21	21	-8	9	11	6
Cc1oc(-c2ccc(-c3ccccc3)cc2)nc1CN(CCO)C(C)C	-4	-36	-65	65*	-86
Cc1ccc(S(=O)(=O)N(C)C[C@@H]2OCCCC[C@H](C)Oc3ccc(NS(=O)(=O)c4ccc(F)cc4)cc3C(=O)N([C@H](C)CO)C[C@@H]2C)cc1	.	70*	41	.	-2
COCCOC(=O)N1C(=O)[C@@]2(c3cc(C#CCCO)ccc31)[C@H](C(=O)N1CCN(c3ncccn3)CC1)[C@H]1C(=O)O[C@H](c3ccccc3)[C@H](c3ccccc3)N1[C@@H]2c1ccccc1OCCO	.	.	.	.	-6
C[C@H](CO)N1C[C@H](C)[C@@H](CN(C)C(=O)Nc2ccc(F)cc2)OCc2ccccc2-c2c(n(C)c3ccccc23)C1=O	.	100*	27	.	7
Cn1cc(C(=O)c2ccc(Cl)cc2Cl)cc1C(=O)N/N=C(\N)COc1ccc(Cl)cc1	44	70*	0	-10	25
O=C(O)CCSc1nc2ccccc2s1	69*	.	-10	92*	.
N/C(=N\OC(=O)c1cccc(Cl)c1)c1ccccn1	68*	13	73*	92*	.
Fc1ccc(-n2nnc(-c3nccs3)n2)cc1	-14	-84	7	37	0
CC(C)C#Cc1ccc([C@@H]2[C@@H](CO)N3C(=O)CN(C(=O)NC4CCCCC4)C[C@H]23)cc1	.	.	2	.	0
